From PubChem BioAssay (EPA / NIEHS)
Results filed as inconclusive are left out. The source made the active and inactive calls. How the source made its calls: active means hit-call score of the fitted dose curve at least 0.9, where 1 is the maximum; inconclusive means response in the unintended direction; inactive means score below 0.9.

Biological target: rat Oxytocin Receptor (OXT), Oxtr (gene 25342) (UniProt P70536)
Assay: NVS_GPCR_rOXT: NovaScreen (NVS) G Protein-Coupled Receptor Assay for rat Oxytocin Receptor (OXT) (AID 2283330)
Protocol: NVS_GPCR_rOXT is a biochemical, single-readout assay that uses extracted gene-proteins from Rat uterine membranes in a tissue-based cell-free assay. Measurements were taken 1 hour after chemical dosing in a 48-well plate.NVS_GPCR_rOXT is one of one assay component(s) measured or calculated from the NVS_GPCR_rOXT assay. It is designed to make measurements of radioligand binding, a form of binding reporter, as detected with scintillation counting signals by Filter-based radiodetection technology.Data from the assay component NVS_GPCR_rOXT was analyzed into 1 assay endpoint. This assay endpoint, NVS_GPCR_rOXT, was analyzed in the positive analysis fitting direction relative to DMSO as the negative control and baseline of activity. Using a type of binding reporter, loss-of-signal activity can be used to understand changes in the binding as they relate to the gene Oxtr. Furthermore, this assay endpoint can be referred to as a primary readout, because the performed assay has only produced 1 assay endpoint. To generalize the intended target to other relatable targets, this assay endpoint is annotated to the gpcr intended target family, where the subfamily is rhodopsin-like receptor.
Binding assays used specific radioligands (tritiated, iodinated) with non-radioactive competitive displacement ligands in agonist or antagonist protocols (as indicated) and various reference compounds and inhibitors to titrate specific binding to receptors and transporters. Most enzyme assays (CYPs, kinases, phosphatases, proteases, HDACs) used recombinant protein and specific substrates (fluorescence mostly, some colorimetric and radioactive) and inhibitors, followed by a biochemical separation of substrate and product. All assays for the biochemical HTS were initially run in duplicate at a single concentration (10 uM for CYP450 assays and 25 uM for all others). Assay-chemical combinations meeting a pre-defined threshold (e.g., 30% inhibition and other criteria defined below) were then run in singleton concentration-response format with maximum concentration of 20 uM for CYPs and 50 uM for all others. Each assay was run with positive and negative controls, and concurrent controls on every plate. The follow-up (secondary) screen tested active chemical-pairs in concentration series, as well as a few additional assays not tested in the primary screen, some selected negative inactives, and several cases re-run in the concentration series for confirmatory purposes.

Sequence of rat Oxytocin Receptor (OXT), Oxtr (gene 25342) (P70536 whole entry, looked up): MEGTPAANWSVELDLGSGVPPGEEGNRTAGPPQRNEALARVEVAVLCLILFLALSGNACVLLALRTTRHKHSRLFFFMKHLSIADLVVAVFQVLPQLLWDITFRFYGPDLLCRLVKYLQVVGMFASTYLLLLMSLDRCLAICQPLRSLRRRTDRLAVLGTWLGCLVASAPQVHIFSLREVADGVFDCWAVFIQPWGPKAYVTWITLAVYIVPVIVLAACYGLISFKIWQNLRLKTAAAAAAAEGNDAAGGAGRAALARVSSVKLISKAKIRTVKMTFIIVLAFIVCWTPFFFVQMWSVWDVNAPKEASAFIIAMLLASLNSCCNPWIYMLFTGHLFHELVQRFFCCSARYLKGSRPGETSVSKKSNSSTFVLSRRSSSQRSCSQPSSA

Row | Compound | outcome | AC50
1 | NC(N)=O | inactive | –
2 | OCCOCCOCCO | inactive | –
3 | CN(C[C@@H](CC[N+]12CCC(C3CCCCC3)(CC1)CC2)c1ccc(Cl)c(Cl)c1)C(=O)c1cc(C(F)(F)F)cc(C(F)(F)F)c1 | – | 16.5 µM (active)
4 | O=C1OC(=O)C2C3C=CC(C3)C12 (stereo not drawn) | inactive | –
5 | COc1ccc(S(=O)(=O)N2C(=O)[C@@](c3ccccc3OC)(N3C[C@H](O)C[C@H]3C(=O)N(C)C)c3cc(Cl)ccc32)c(OC)c1 | – | 0.0663 µM (active)
6 | CCOC(=O)COc1ccc2c(c1)CC(NCC(O)c1cccc(Cl)c1)CC2 (stereo not drawn) | inactive | –
7 | CCCN(CCC)C(=O)SCC | inactive | –
8 | CN(C)c1ccc(C(=C2C=CC(=[N+](C)C)C=C2)c2ccc(N(C)C)cc2)cc1 | – | 20.9 µM (active)
9 | COCCOC[C@H](CC1(C(=O)NC2CCC(C(=O)O)CC2)CCCC1)C(=O)Oc1ccc2c(c1)CCC2 (stereo partly drawn) | inactive | –
10 | CCCOc1sc(C(=O)N2CCC(c3cc(CN)ccc3F)CC2)c(C)c1Br | – | 23.2 µM (active)
11 | NCCOCCOCCN | inactive | –
12 | NCC1(Cc2noc(=O)[nH]2)CCCCC1 | inactive | –
13 | CCCCOC(=O)CCCCCCCCC(=O)OCCCC | inactive | –
14 | Cc1occc1C(=O)Nc1ccc(C(=O)N2CCC(F)(F)/C(=C\C(=O)N3CCC(N4CCCCC4)CC3)c3ccccc32)cc1 | – | 0.119 µM (active)
15 | CCN(CC)C(=O)c1cc(S(=O)(=O)Cc2ccccc2)c(N2CCC(c3ccccc3)CC2)cc1N(CC)CCN(C)C | – | 6.13 µM (active)
16 | CCCCCCCCCC | inactive | –
17 | Cc1nc(-c2ccc3c(c2)CCN(CCC2CCC(NC(=O)/C=C/c4ccc(F)cc4)CC2)CC3)no1 (stereo not drawn) | inactive | –
18 | CCN(Cc1cccnc1)C(=O)c1cccc(Cl)c1[C@]1(C)C(=O)N(Cc2ccc(OC)cc2OC)c2ccc(Cl)cc21 | – | 0.0728 µM (active)
19 | CC[C@H](C)C(=O)O[C@H]1C[C@H](O)C=C2C=C[C@H](C)[C@H](CC[C@@H](O)C[C@@H](O)CC(=O)O)[C@H]21 | inactive | –
20 | CCCN(CCC)c1c([N+](=O)[O-])cc(C(F)(F)F)c(N)c1[N+](=O)[O-] | inactive | –
21 | CC(C)(c1ccc(O)cc1)c1ccc(O)cc1 | – | 7.41 µM (active)
22 | COc1ccc2cc(S(=O)(=O)N[C@H](CC(=O)N[C@H](Cc3ccc(CN4[C@H](C)CCC[C@@H]4C)cc3)C(=O)N(C)C(C)C)c3ccc4c(c3)OCO4)ccc2c1 | inactive | –
23 | N#CCCCCC#N | inactive | –
